ChEMBL document CHEMBL1201862, “PubChem BioAssay data set” (2004)
About 3,200 (7.3%) of roughly 44,000 sequences were called active. Cut-off read from the data, not from the text of the source: active = GI50 up to about 1.1 µM and inactive = higher. For the sample, actives were picked, then their nearest neighbours and some sequences at random. Entries with a potency or affinity are not part of this list.

What follows are substances tested on DU-145.

Row | Substance | GI50 [nM]
1 | [Bis(aminomethyl)dimethylsilane]tetrachloroplatinum(IV), CHEMBL2146190 | 5020
2 | [Bis(aminomethyl)pentamethylenesilane]tetrachloropaltinum(IV), CHEMBL2146204 | 344
3 | [Bis(aminomethyl)pentamethylenesilane]dichloropaltinum(II), CHEMBL2146202 | 1290
4 | [Bis(aminomethyl)tetramethylenesilane]tetrachloropaltinum(IV), CHEMBL2146189 | 2220
5 | CISPLATIN, CHEMBL11359 | 1990
6 | [Bis(aminomethyl)tetramethylenesilane]dichloropaltinum(II), CHEMBL2146205 | 8150
